# From the supplement of paper PMC3334620
# Over roughly 33,000 sequences, “E-score (-0.5 to 0.5)” has its median near -0.035; the highest 2% begin near 0.35. Only a selection was taken, and the highest values are over-represented in it overall.
# Biological target: T1, Pdr3 (UniProt P33200)
# T1 sequence: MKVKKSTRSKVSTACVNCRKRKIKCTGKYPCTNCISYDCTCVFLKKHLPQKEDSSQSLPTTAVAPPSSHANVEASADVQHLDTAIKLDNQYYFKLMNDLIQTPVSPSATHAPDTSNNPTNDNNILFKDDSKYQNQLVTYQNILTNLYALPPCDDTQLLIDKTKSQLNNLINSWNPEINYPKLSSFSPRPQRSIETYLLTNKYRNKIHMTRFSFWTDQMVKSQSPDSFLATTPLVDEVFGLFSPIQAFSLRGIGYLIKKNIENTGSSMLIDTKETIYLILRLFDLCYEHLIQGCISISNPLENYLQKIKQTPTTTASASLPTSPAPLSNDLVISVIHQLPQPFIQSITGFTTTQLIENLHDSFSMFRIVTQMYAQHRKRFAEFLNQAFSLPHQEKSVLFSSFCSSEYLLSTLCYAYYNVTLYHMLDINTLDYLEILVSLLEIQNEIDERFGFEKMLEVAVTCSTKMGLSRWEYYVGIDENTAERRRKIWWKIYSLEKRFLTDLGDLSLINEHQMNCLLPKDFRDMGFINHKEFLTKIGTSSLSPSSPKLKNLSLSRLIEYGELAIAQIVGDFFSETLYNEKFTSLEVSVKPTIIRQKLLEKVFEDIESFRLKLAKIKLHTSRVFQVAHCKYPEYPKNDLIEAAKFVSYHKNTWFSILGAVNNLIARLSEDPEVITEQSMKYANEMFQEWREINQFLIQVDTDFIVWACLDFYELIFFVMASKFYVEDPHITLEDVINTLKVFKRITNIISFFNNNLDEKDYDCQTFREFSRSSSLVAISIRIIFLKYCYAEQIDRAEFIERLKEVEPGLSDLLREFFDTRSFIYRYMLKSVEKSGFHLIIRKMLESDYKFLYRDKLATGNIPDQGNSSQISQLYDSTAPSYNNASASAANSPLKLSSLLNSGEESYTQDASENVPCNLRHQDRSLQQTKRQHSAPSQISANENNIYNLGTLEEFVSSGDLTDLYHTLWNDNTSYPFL
# Experiment: PBM E-score (8-mer binding enrichment) (E-score (-0.5 to 0.5)); higher = stronger / more preferred TF binding
# Details: protein concentration: 200 nM; construct: GST-full length
# Outline: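 The E-score, a modified Wilcoxon-Mann-Whitney statistic, was computed by the Universal PBM Analysis Suite for every ungapped eight-base word pooled with its reverse complement. Scans behind it were normalised with masliner after bound GST-tagged yeast transcription factors were detected with fluorescent anti-GST. The proteins, at about 100-200 nM, had been applied to universal all-10-mer Agilent arrays made double-stranded by primer extension.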
row,Sequence,PBM E-score
1,CGGTTGGC,0.161
2,ACTTCGGA,0.318
3,ACGCGCAC,-0.111
4,CCGGCTTA,0.356
5,AACGGAGA,0.243
6,AGTCCGGC,0.216
7,ATATTCCG,0.426
8,GAAAAGGA,0.0166
9,ATGCGCGA,0.0846
10,GCGGACCA,0.366
11,CCCGGACC,0.334
12,CTTCATCC,-0.00929
13,CAAGGAAC,0.161
14,CCTTTTAG,-0.291
15,CCTAGAAG,-0.146
16,GCCGACGC,0.178
17,CATGCCGA,0.248
18,CGTTTGCA,0.0843
19,AATCCAGA,0.127
20,GTCCGGTA,0.181
21,CGAAGAAC,0.119
22,AGTAAAAT,-0.11

row,Sequence,PBM E-score
1,GTCCCAAA,-0.154
2,ATGCTATA,-0.21
3,GCCGGCAA,0.37
4,TACGGGAA,0.261
5,CGGGGACG,0.124
6,ATACTCGC,0.162
7,CATTCCCG,0.274
8,GCAACGGC,0.152
9,CGGATTCC,0.454
10,AATTCGGA,0.365
11,AACGGGAT,0.364
12,CGACGGAC,0.342
13,TACGGAAA,0.402
14,CCCAAACA,-0.0368
15,CAGATCTA,-0.337
16,GGTATTAC,0.225
17,CATCCGTA,0.282
18,ATTCCTGC,0.221
19,CGGGATCA,0.344
20,CCCGGGCA,0.375
21,ACGGCGCC,0.243
22,ACTTGCTG,-0.278

row,Sequence,PBM E-score
1,CCCACGGG,0.311
2,ATGGTCCA,-0.203
3,CGCCGGCG,0.452
4,ATTACACA,-0.0105
5,GGGGAAAC,0.206
6,ATCTCGGG,0.278
7,ATGGAACG,0.0401
8,ACGCTCCG,0.315
9,CGTGAGGA,-0.063
10,AGTATGCC,-0.0201
11,CCGTTCCA,0.207
12,AGGACCCG,0.17
13,CCCGCCGC,0.27
14,CCGGAAGC,0.444
15,GATACGGC,0.014
16,ACCGCCCG,0.227
17,GAGTTGGC,0.115
18,GACGGATA,0.251
19,TAATGATA,0.132
20,AACGGTAG,0.0653
21,CCGATGGC,0.175
22,CACGGACA,0.355

row,Sequence,PBM E-score
1,TACACGTA,-0.168
2,CGTCGGAC,0.252
3,ACCCGGCG,0.276
4,TCGGACGA,0.233
5,ATAGCCCG,0.0917
6,ACCTTTAA,-0.0915
7,AGACAGTC,-0.0923
8,ACTTCCGG,0.42
9,CAGTCCCG,0.273
10,AGGAAGAC,-0.246
11,AACCCGCG,0.431
12,CTCTATGC,-0.0609
13,AAAACGGA,0.314
14,CCGGACCA,0.337
15,GCTCGAAA,0.0413
16,AGGAAAAA,-0.157
17,ACCGCGGC,0.399
18,ACGCCCAA,0.00636
19,CACCATAA,-0.109
20,CTCAGTAC,-0.183
21,TCGGGAAA,0.309
22,TAGCGGCA,0.107

row,Sequence,PBM E-score
1,CCTCGGAG,0.283
2,CTATCCAC,0.0063
3,AATCCGGA,0.455
4,GTGGAACA,0.0611
5,CCTCCAGG,-0.269
6,TGCCGGAA,0.454
7,GGTCGGAA,0.4
8,ATGGAAGC,0.179
9,GCTCCGTA,0.32
10,AAGATGAC,-0.202
11,GCCTTCCC,-0.1
12,ACCGCCGA,0.103
13,ACGTCTTG,-0.178
14,CAGGAAGA,0.0315
15,ACCGGGTC,0.184
16,ACAGCCCG,0.0226
17,CGCGGCGA,0.374
18,AGTACTGG,-0.222
19,CATCCGGA,0.426
20,AGCGCGGC,0.107
21,AACCGCGA,0.277
22,CAATCCGA,0.271
